# A selection: hits, their analogues and other compounds. The true share with any hit is near 2.4%.
# TLR4-MyD88 BLA – TLR4-MyD88 interaction inhibition in cells; HeLa CL3-4 TLR4/MyD88 BLA complementation, FRET ratio; inhibition, % at 8.4 µM; 0.18% of 200,000 active; AID 861; in the data active = inhibition above about 25%
# NOD2 RIPK2 PPI – inhibitors of human NOD2-RIPK2 interaction; O43353; CHO BLA complementation NOD2-RIPK2, CCF4 ratio; inhibition, % at 4.98 µM; 0.38% of 360,000 active; AID 624267; in the data active = inhibition above about 21%
# Target sequence (O43353 whole entry, looked up): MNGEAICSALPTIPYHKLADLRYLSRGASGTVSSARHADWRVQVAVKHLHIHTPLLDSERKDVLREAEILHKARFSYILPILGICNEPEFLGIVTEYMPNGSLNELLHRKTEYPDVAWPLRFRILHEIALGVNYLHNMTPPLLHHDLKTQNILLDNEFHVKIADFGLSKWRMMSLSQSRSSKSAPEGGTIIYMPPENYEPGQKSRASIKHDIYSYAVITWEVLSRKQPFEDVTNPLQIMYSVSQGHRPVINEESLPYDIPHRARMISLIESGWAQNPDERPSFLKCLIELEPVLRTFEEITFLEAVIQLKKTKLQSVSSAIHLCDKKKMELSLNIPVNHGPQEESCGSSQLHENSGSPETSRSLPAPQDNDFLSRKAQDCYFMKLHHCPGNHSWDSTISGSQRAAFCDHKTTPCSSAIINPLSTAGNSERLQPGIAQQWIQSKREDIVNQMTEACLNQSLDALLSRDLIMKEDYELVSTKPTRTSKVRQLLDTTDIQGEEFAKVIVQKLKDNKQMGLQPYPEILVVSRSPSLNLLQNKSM
# TLR9-MyD88 block – TLR9-MyD88 interaction inhibition. Q9NR96+Q99836. CHO BLA complementation TLR9-MyD88, CCF4 FRET ratio. inhibition, % at 4.98 µM. 0.21% of 340,000 active. AID 504734;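 active = inhibition above the mean over all tested compounds plus 3 SD, cut at about 21% in these data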
# CRFR2-BP antag – CRF-BP/CRF-R2 complex antagonism | HEK293 CRF-R2/CRF-BP, CRF-induced calcium fluorescence | inhibition, % at 11.8 µM | 0.59% of 350,000 active;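 active = inhibition of the ligand-induced calcium signal above about 50% at the single tested concentration, limit read from the data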
# ABHD5-PLIN5 inh – blocks binding of human ABHD5 to perilipin-5. Q00G26+Q8WTS1. Split G. princeps luciferase complementation, luminescence, 4 h. inhibition, % at 4 µM. 0.78% of 360,000 active. AID 602281;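 active = inhibition above the mean inhibition across every tested compound plus 3 SD, cut at about 22% in these data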
# HTR2A ag – activates the mouse 5-HT2A serotonin receptor. 0.66% of 360,000 active. AID 624169. activation, % at 7.6 µM. P35363. CHO-K1 mHTR2A beta-arrestin complementation, luminescence; percent of 30 µM serotonin response;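 active = activation above a run cutoff, the mean activation of all tested compounds plus 3 SD, cut at about 14% in these data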
# A number is an active result; n = inactive; x = no result shown.
SMILES,TLR4-MyD88 BLA,NOD2 RIPK2 PPI,TLR9-MyD88 block,CRFR2-BP antag,ABHD5-PLIN5 inh,HTR2A ag
Cc1ccc(SCC(=O)Nc2cc([N+](=O)[O-])ccc2O)cc1,n,n,n,92,n,n
O=C(C[C@H]1C[C@H](C(=O)N2CCCCC2)[C@@]2(CCc3ccccc3)c3[nH]c4cc(-c5ccco5)ccc4c3CCN2C1=O)NCc1cccc(C(F)(F)F)c1,x,n,n,n,n,n
COc1ccc(/C=N\NC(=O)c2ccccc2F)cc1COc1ccc(F)cc1F,x,n,n,n,n,n
O=C(NC1CCCCC1)C(C1CC1)n1c(=O)c(-c2ccccc2)nc2ccccc21 (stereo not drawn),x,n,x,x,n,n
O=c1/c(=C\c2cc([N+](=O)[O-])cc([N+](=O)[O-])c2O)sc2nc3ccccc3n12,n,n,n,60,n,n
N=C1/C(=C/c2cccs2)C(=O)N=C2SN=C(SCc3ccccc3)N12,n,n,n,102,n,n
O=C(Nc1cccnc1)c1cc(-c2cccc(Br)c2)nc2ccccc12,x,n,n,n,n,n
COc1ccc(S(=O)(=O)N2CCN(C(=O)CCCN3C(=O)NC4(CCCC4)C3=O)CC2)cc1,x,n,n,55,n,n
COc1ccc(/C=C/C(=O)NCc2cn(C)nc2C)cc1COc1ccc(Cl)cc1Br,n,n,n,92,n,n
OC(C#CCN1CCCCCC1)(c1ccccc1)c1cccnc1 (stereo not drawn),x,n,n,117,n,n
Cc1[nH]c(C)c(S(=O)(=O)NCCc2ccccc2)c1C(=O)N1CCCCC1,x,n,n,70.4,n,n
Cc1ccc(OCCC(=O)O)cc1,x,n,n,85,n,n
Cc1ccc(NC(=O)c2ccccc2NS(=O)(=O)c2ccc(F)cc2)cc1S(=O)(=O)N1CCCCC1,n,n,n,98.2,n,n
CC(C)c1nc(CNC(=O)c2cc(COc3c(F)cccc3F)on2)cs1,n,n,n,n,n,n
Cc1ccc(Cc2c(-c3ccc(Br)cc3)nc3ccc(Br)cn23)cc1,x,n,n,n,n,n
Cc1ccc(-c2csc3nnc(SCC(=O)N4CCN(Cc5ccccc5)CC4)n23)cc1,n,n,n,66,n,n
C#CCOCCOCCOCCNc1nc(N2CCN(C(=O)CCCCCCCCCCNC(=O)Cn3cc(CCCCCN)nn3)CC2)nc(N2CCN(C(=O)CCCCCCCCCCNC(=O)[C@@H]([C@H](C)O)n3cc(C)nn3)CC2)n1,x,n,n,n,34,n
COc1ccc2c(c1OC)c(=O)n1c3ccc(OC(C)C(=O)NCCN4CCOCC4)cc3c3ccnc2c31 (stereo not drawn),x,n,n,n,n,n
S=c1[nH]nc(-c2cc(-c3ccccn3)nc3ccccc23)o1,x,n,n,n,n,n
Cc1cccnc1NC(=S)Nc1ccc(F)cc1F,n,n,n,n,n,n
CC(C)(C)c1ccc(CC(=O)N2CCC2(C)C(=O)NCc2ccc3c(c2)OCO3)cc1 (stereo not drawn),x,n,x,x,n,n
COc1ccc(C(=O)NC(=S)Nc2ccc3c4c(cccc24)CC3)cc1OC,n,n,n,n,n,n
CC(C)c1cc(C(C)C)c(S(=O)(=O)NC(c2ccccn2)C23CC2C3)c(C(C)C)c1 (stereo not drawn),x,n,x,x,n,n
Cn1cc([C@]2(O)C(=O)Nc3ccc(Br)cc32)c2ccccc21,x,n,x,x,n,n
O=C(Nc1ccc2c(c1)OCO2)c1cc(C2CCCCN2S(=O)(=O)Cc2ccccc2)on1 (stereo not drawn),x,n,x,x,n,n
SMILES,TLR4-MyD88 BLA,NOD2 RIPK2 PPI,TLR9-MyD88 block,CRFR2-BP antag,ABHD5-PLIN5 inh,HTR2A ag
CC(=O)c1ccc(-c2cccs2)s1,n,n,n,64,n,n
CO[C@H]1CN(C)C(=O)c2ccc(NC(=O)C3CCC3)cc2OC[C@H](C)N(CC2CCCCC2)C[C@@H]1C,x,n,x,x,n,n
COc1cccc(C(=O)C(=O)N2CCN(C(=O)OCc3ccccc3)CC2)c1,x,n,x,x,n,n
Cc1ccccc1Nc1nc(N)nc(COC(=O)c2cccc(S(=O)(=O)N(C)c3ccccc3)c2)n1,n,n,n,51,n,n
CN(C)NC(=S)Nc1ccc2nc(-c3ccccn3)c(-c3ccccn3)nc2c1,n,n,n,n,n,n
O=C1NCCCCC1NS(=O)(=O)c1cccc2ccccc12 (stereo not drawn),x,n,n,69,n,n
COc1ccc(CN2CCC(CO)(CCOc3ccccc3)CC2)cc1C,n,n,n,88,n,n
CC(=O)Oc1ccc(N(C(C)=O)S(=O)(=O)c2ccccc2)c2ccccc12,x,n,n,n,n,n
Cn1c(Cc2ccccc2)nc(=O)c2ccccc21,x,n,x,x,n,n
COc1cccc2sc(N(CCN(C)C)C(=O)/C=C/c3cccs3)nc12,n,n,n,n,n,n
Oc1[nH]c(N=C2N=c3ccccc3=N2)c2ccccc12,x,n,n,n,n,n
Cc1cc([N+](=O)[O-])c2ccccc2c1NS(=O)(=O)c1ccccc1,x,n,n,119,n,n
CC1=C(C(=O)N(C(C)C)C(C)C)CC(CC(=O)NCC2CCCCC2)C(=O)N1Cc1ccc(C(C)(C)C)cc1 (stereo not drawn),x,n,x,x,n,n
O=C(Nc1ccc(Oc2cccnc2)nc1)c1ccc(C(F)(F)F)cc1,x,n,n,55,n,n
CC1C(=O)N(Cc2cn(CCC3OCCCO3)nn2)CCS(=O)(=O)N1Cc1ccc(-c2ccc(Cl)cc2)cc1 (stereo not drawn),x,n,n,52,n,n
Cc1nn(-c2ccccc2)c(N)c1Sc1ccc([N+](=O)[O-])cc1,n,n,n,58,n,n
CCCCCCCCCCCCCCCC[n+]1ccc(C(N)=O)cc1,n,n,n,n,n,n
COc1cc(NC(=O)c2sc3ncn(CC(=O)N4CCCCC4C)c(=O)c3c2C)cc(OC)c1OC (stereo not drawn),x,n,n,n,n,n
S=C(c1ccc(-c2ccc(Cl)c(Cl)c2)o1)N1CCOCC1,n,n,n,n,n,n
Cc1ccc(CN(C(=O)c2ccccc2[N+](=O)[O-])C2CCS(=O)(=O)C2)o1 (stereo not drawn),x,n,n,58,n,n
CC(C)C[C@H]1CN(CCCC[C@@H]2CNC(=O)C(=O)N2CC2CCCCC2)C(=O)C(=O)N1CCc1ccccc1,x,n,x,x,n,n
COc1cc(CN2CCC(CO)(CCOc3ccccc3)CC2)cc(OC)c1OC,n,n,n,n,n,n
Cc1ccc(-n2ncc3c(=O)n(-c4cccc(C)c4)c(=O)[nH]c32)cc1,x,n,n,n,n,n
CN(C)CCCN1c2ccccc2CCc2ccc(Cl)cc21,n,n,n,n,n,n
c1ccc(-n2c(-c3ccncc3)nnc2-c2ccco2)cc1,n,n,n,56,n,n
COc1ccc(C2CC(c3cccs3)=NN2C(=O)c2ccccc2)cc1OC (stereo not drawn),x,n,n,52,n,n
CCN(C(=O)COC(=O)Cc1cccc2ccccc12)C1CCS(=O)(=O)C1 (stereo not drawn),x,n,n,122,n,n
O=C(O)c1cccc2cc(-c3ccccc3)oc(=O)c12,x,n,n,n,n,n
